Data taken from PubChem BioAssay (EPA / NIEHS).
“And” between values parts separate entries of the source, which are not always exact repeats. Equal entries are not always repeated. The source holds several records for some structures; these can differ, active in one and inactive in another. The source made the active and inactive calls. Rule for the calls: active = hit-call score of the fitted dose curve at least 0.9, where 1 is the maximum; inactive = score below 0.9.

Target: Cellular tumor antigen p53 (Homo sapiens) (UniProt P04637)
Sequence (P04637 whole entry, looked up): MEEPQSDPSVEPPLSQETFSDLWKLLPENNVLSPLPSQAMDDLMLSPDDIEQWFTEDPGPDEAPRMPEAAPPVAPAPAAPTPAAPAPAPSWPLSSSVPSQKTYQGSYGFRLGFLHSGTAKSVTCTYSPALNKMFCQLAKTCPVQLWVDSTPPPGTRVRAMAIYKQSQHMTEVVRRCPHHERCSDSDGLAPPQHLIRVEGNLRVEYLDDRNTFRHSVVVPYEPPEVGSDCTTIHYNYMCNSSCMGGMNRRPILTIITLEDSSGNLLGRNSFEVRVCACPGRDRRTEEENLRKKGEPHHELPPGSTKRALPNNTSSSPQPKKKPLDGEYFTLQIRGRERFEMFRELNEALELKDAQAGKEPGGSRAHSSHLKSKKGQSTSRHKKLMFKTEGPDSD
Experiment: ATG_p53_CIS: Attagene CIS-FACTORIAL HepG2 Assay for human p53 Transcription Factor (AID 2282994)
Conditions: HepG2 p53 cis-element reporter, Attagene mRNA; actives raise or lower the signal
Description: ATG_CIS is a cell-based, multiplexed-readout assay that uses HepG2, a human liver cell line, with measurements taken at 24 hours after chemical dosing in a 24-well plate.ATG_p53_CIS is one of 52 assay component(s) measured or calculated from the ATG_CIS assay. It is designed to make measurements of mRNA induction, a form of inducible reporter, as detected with fluorescence intensity signals by Reverse transcription polymerase chain reaction (RT-PCR) and Capillary electrophoresis technology.Data from the assay component ATG_p53_CIS was analyzed into 1 assay endpoint. This assay endpoint, ATG_p53_CIS, was analyzed with bidirectional fitting relative to DMSO as the negative control and baseline of activity. Using a type of inducible reporter, measures of mRNA for gain or loss-of-signal activity can be used to understand the reporter gene at the transcription factor-level as they relate to the gene TP53. Furthermore, this assay endpoint can be referred to as a primary readout, because this assay has produced multiple assay endpoints where this one serves a reporter gene function. To generalize the intended target to other relatable targets, this assay endpoint is annotated to the dna binding intended target family, where the subfamily is tumor suppressor.
Human liver HepG2 cells are transiently transfected with multiple reporter transcription units (MRTUs) in 6-well plates using FuGene 6 reagent (Roche; 3 ml FuGene/1 mg DNA). The MRTU constructs are regulated by a cis-regulating element (promoter). […] A major difference between the CIS and TRANS system is that in CIS activities of endogenous TFs are measured, whereas the TRANS assay evaluates changes in activities of exogenous, chimeric NR-Gal4 proteins. […] At the end of 24 hour incubation, total RNA was isolated using TriZol reagent (Invitrogen). The isolated RNA is then reverse-transcribed using oligo(dT) primer and Mo-MLV reverse transcriptase (Invitrogen) with DNAse I (Ambion) treatment for 30 min. The one-tenth of the produced cDNA was amplified by PCR using Taq DNA polymerase (Invitrogen) and two reporter sequence-specific primers. The PCR products were fluorescently labeled by primer extension with 6-arboxyfluorescein (6-FAM) 5'-labeled reporter sequence-specific primer (2 min at 95 C, 20 s at 68 C and 10 min at 72 C) and these products were digested with 5U of HpaI (New England Biolabs) for 2h at 37 C. The fragments were purified using Qiaquick PCR columns (Qiagen), analyzed on an ABI 3130xL genetic analyzer (Applied Biosystems) with peak positions identified by using a set of X-rhodamine (ROX)-labeled MapMarker1000 molecular weight standards (BioVentures). The raw capillary electrophoresis data was processed using Attagraph software (Attagene).

SMILES | outcome | AC50
CCNc1nc(Cl)nc(NC(C)C)n1 | inactive | 
C=CCC1=C(C)C(OC(=O)C2C(C=C(C)C)C2(C)C)CC1=O (stereo not given) | inactive | 170 µM (active) and 86.4 µM (active)
CCCCNC(=O)OCC#CI | inactive | 33.5 µM (active)
COC(=O)C(C)Oc1ccc(Oc2ccc(Cl)cc2Cl)cc1 (stereo not given) | inactive | 
COc1ccc(C(c2ccc(OC)cc2)C(Cl)(Cl)Cl)cc1 | inactive | 
CCCCC(CC)COC(=O)c1ccccc1C(=O)OCC(CC)CCCC (stereo not given) | inactive | 
Cc1cc(Cl)ccc1OCC(=O)O | inactive | 
CCCC1COC(Cn2cncn2)(c2ccc(Cl)cc2Cl)O1 (stereo not given) | inactive | 
COP(N)(=O)SC (stereo not given) | inactive | 
COP(=S)(OC)Oc1nc(Cl)c(Cl)cc1Cl | inactive | 
CCOc1cc(Oc2ccc(C(F)(F)F)cc2Cl)ccc1[N+](=O)[O-] | inactive | 
CC(Oc1ccc(Cl)cc1Cl)C(=O)O (stereo not given) | inactive | 
Cc1ccc(-c2c(Cl)nc(C#N)n2S(=O)(=O)N(C)C)cc1 | inactive | 
O=C(O)c1nc(Cl)ccc1Cl | inactive | 
CCOC(=O)C(Cl)Cc1cc(-n2nc(C)n(C(F)F)c2=O)c(F)cc1Cl (stereo not given) | inactive | 
O=C(O)COc1nc(Cl)c(Cl)cc1Cl | inactive | 
C#CCOS(=O)OC1CCCCC1Oc1ccc(C(C)(C)C)cc1 (stereo not given) | inactive | 
COC(=O)N(OC)c1ccccc1COc1ccn(-c2ccc(Cl)cc2)n1 | inactive | 
CC(C)(C)c1ccc(CSc2cnn(C(C)(C)C)c(=O)c2Cl)cc1 | inactive | 

SMILES | outcome | AC50
Cc1c(F)c(F)c(COC(=O)C2C(/C=C(\Cl)C(F)(F)F)C2(C)C)c(F)c1F (stereo not given) | inactive | 
OC(c1ccc(Cl)cc1)(c1cncnc1)c1ccccc1Cl (stereo not given) | inactive | 
CC1COC(Cn2cncn2)(c2ccc(Oc3ccc(Cl)cc3)cc2Cl)O1 (stereo not given) | inactive | 
CON(C)C(=O)Nc1ccc(Cl)c(Cl)c1 | inactive | 
C=CCC1=C(C)[C@@H](OC(=O)[C@@H]2[C@@H](C=C(C)C)C2(C)C)CC1=O | inactive | 
O=C(Nc1ccccc1)Nc1ccnc(Cl)c1 | inactive | 
C=CC1(C)OC(=O)N(c2cc(Cl)cc(Cl)c2)C1=O (stereo not given) | inactive | 
N#Cc1nn(-c2c(Cl)cc(C(F)(F)F)cc2Cl)c(N)c1S(=O)C(F)(F)F (stereo not given) | inactive | 
CCc1nn(C)c(C(=O)NCc2ccc(C(C)(C)C)cc2)c1Cl |  | 1.9 µM (active)
N#Cc1cc(Br)c(O)c(Br)c1 | inactive | 
N#CC(CCc1ccc(Cl)cc1)(Cn1cncn1)c1ccccc1 (stereo not given) | inactive | 
CC(C)Oc1cc(-n2nc(C(C)(C)C)oc2=O)c(Cl)cc1Cl | inactive | 
COC(=O)C=C(C)OP(=O)(OC)OC | inactive | 
CC1=C(C(=O)Nc2ccccc2)SCCO1 | inactive | 
CCON=C(CC)C1=C(O)CC(c2c(C)cc(C)cc2C)CC1=O (stereo not given) | inactive | 
CN(C)C(=S)SSC(=S)N(C)C | inactive | 
COc1cnc(OC)n2nc(NS(=O)(=O)c3c(OCC(F)F)cccc3C(F)(F)F)nc12 | inactive | 
CCCCOC(=O)c1ccccc1C(=O)OCCCC | inactive | 
COc1nc(C)nc(NC(=O)NS(=O)(=O)c2ccccc2Cl)n1 | inactive | 
